Experimental data reported in ChEMBL document CHEMBL2218924, “A broad activity screen in support of a chemogenomic map for kinase signalling research and drug discovery” (Biochem J, 2013).

Tests used:
[1] = molecular target: T1, Ephrin type-A receptor 3 (Homo sapiens) (UniProt P29320); settings: at 10 µM
T1 sequence (whole entry): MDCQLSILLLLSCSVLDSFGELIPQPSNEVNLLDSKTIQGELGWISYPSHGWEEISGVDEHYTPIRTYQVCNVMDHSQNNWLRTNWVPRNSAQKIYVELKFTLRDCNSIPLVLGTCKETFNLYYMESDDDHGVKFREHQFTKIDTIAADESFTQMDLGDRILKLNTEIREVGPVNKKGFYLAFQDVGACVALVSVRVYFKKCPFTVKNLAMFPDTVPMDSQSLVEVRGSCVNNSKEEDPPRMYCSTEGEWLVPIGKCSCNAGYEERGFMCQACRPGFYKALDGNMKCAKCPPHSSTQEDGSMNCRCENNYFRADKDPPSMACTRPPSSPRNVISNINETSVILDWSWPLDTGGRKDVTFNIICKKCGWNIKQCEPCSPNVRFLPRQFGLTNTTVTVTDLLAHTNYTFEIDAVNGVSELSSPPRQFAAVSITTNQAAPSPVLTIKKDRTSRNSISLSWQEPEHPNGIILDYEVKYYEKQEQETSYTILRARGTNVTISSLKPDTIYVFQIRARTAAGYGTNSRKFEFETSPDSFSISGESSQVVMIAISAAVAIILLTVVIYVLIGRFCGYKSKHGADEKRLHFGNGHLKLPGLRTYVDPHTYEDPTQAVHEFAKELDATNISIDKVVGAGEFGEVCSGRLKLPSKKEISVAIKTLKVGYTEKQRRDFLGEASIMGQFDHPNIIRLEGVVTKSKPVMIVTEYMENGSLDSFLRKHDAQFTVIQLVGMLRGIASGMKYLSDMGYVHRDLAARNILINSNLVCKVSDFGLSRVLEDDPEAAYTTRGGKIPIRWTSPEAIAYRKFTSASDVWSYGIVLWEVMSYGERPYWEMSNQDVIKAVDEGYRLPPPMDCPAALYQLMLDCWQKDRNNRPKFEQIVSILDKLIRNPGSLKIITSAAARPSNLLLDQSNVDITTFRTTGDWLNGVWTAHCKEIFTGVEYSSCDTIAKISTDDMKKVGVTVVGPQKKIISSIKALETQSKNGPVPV

[2] = molecular target: Ephrin type-A receptor 4 (Homo sapiens) (UniProt P54764); settings: at 1 µM
Sequence of Ephrin type-A receptor 4 (Homo sapiens) (P54764 whole entry): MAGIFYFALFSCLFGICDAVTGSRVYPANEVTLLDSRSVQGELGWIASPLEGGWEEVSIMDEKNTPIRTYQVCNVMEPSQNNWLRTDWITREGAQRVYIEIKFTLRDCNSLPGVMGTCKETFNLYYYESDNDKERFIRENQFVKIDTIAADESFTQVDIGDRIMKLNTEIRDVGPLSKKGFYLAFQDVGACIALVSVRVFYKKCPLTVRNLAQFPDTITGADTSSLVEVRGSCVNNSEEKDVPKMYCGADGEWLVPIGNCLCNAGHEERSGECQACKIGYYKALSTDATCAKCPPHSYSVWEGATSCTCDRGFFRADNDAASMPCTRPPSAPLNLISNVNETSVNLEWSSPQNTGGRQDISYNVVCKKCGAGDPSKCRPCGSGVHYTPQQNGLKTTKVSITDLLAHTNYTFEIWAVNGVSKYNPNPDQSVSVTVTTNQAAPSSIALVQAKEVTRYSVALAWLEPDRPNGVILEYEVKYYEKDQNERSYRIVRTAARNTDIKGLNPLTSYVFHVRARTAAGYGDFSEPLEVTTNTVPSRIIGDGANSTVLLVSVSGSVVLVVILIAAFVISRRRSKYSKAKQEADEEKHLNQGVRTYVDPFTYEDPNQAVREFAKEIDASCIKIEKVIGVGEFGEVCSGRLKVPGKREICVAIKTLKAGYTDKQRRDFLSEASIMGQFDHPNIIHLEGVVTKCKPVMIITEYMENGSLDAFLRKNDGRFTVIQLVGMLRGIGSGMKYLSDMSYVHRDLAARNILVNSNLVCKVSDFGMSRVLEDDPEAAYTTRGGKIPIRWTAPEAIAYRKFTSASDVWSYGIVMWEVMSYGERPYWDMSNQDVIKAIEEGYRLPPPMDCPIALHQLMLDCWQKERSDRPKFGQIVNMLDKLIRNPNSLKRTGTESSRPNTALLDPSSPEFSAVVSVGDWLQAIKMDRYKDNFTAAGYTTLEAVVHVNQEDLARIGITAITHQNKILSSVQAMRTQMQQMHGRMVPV

[3] = molecular target: Ephrin type-A receptor 4 (Homo sapiens) (UniProt P54764); settings: at 10 µM
[4] = molecular target: Ephrin type-A receptor 5 (Homo sapiens) (UniProt P54756); settings: at 1 µM
Sequence of Ephrin type-A receptor 5 (Homo sapiens) (P54756 whole entry): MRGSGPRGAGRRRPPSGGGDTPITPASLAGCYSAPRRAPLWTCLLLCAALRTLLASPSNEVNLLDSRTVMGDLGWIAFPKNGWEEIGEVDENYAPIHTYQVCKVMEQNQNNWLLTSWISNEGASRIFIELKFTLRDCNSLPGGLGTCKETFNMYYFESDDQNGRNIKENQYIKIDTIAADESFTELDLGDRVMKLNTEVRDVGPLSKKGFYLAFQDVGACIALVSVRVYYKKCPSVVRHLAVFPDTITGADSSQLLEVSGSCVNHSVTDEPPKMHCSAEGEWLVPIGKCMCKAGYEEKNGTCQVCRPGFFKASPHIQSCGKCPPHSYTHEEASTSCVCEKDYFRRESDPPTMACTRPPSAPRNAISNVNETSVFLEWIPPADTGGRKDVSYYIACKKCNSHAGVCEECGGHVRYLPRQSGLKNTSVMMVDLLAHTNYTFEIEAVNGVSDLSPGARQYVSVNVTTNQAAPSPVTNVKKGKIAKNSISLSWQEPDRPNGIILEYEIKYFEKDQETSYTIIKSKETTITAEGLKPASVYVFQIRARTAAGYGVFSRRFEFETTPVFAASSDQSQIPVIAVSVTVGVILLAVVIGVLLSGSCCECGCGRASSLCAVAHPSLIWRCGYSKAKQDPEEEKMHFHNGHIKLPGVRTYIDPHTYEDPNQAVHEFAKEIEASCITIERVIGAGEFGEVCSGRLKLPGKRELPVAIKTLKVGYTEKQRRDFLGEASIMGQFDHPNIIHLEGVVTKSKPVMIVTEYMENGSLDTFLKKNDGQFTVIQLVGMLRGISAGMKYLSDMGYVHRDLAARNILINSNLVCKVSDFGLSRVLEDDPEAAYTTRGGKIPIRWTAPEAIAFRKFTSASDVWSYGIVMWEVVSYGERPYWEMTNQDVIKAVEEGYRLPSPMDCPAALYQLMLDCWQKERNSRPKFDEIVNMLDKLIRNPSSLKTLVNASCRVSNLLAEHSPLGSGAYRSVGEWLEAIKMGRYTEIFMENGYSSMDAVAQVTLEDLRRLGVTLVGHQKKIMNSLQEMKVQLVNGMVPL

[5] = molecular target: Ephrin type-A receptor 5 (Homo sapiens) (UniProt P54756); settings: at 10 µM
[6] = molecular target: Ephrin type-A receptor 7 (Homo sapiens) (UniProt Q15375); settings: at 1 µM
Sequence of Ephrin type-A receptor 7 (Homo sapiens) (Q15375 28-998 limits assumed): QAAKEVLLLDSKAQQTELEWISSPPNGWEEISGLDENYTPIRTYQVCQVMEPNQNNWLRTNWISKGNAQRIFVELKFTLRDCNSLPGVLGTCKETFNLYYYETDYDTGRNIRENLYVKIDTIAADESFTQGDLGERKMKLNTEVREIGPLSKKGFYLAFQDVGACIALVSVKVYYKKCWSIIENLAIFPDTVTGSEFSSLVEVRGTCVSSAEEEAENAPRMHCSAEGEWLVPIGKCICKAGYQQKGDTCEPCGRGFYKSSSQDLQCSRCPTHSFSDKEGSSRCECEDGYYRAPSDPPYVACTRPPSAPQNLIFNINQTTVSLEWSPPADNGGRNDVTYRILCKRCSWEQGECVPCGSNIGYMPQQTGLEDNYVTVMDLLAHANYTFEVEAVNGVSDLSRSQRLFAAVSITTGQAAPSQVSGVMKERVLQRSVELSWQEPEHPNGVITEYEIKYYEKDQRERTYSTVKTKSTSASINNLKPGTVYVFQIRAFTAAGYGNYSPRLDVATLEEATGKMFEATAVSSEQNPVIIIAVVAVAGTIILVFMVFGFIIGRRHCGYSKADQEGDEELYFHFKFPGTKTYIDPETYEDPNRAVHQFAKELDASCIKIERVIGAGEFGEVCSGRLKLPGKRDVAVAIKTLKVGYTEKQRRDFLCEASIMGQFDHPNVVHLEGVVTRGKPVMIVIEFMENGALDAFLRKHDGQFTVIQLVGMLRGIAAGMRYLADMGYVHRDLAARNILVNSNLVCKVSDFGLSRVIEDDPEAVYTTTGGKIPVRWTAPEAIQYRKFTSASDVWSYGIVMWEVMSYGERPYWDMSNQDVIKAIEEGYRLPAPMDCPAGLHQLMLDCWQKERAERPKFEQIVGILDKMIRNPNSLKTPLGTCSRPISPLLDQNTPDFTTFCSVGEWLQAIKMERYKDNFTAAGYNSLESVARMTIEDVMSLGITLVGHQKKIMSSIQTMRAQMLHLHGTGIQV

[7] = molecular target: Ephrin type-A receptor 7 (Homo sapiens) (UniProt Q15375); settings: at 10 µM
[8] = molecular target: T2, Ephrin type-B receptor 1 (Homo sapiens) (UniProt P54762); settings: at 1 µM
T2 sequence (whole entry): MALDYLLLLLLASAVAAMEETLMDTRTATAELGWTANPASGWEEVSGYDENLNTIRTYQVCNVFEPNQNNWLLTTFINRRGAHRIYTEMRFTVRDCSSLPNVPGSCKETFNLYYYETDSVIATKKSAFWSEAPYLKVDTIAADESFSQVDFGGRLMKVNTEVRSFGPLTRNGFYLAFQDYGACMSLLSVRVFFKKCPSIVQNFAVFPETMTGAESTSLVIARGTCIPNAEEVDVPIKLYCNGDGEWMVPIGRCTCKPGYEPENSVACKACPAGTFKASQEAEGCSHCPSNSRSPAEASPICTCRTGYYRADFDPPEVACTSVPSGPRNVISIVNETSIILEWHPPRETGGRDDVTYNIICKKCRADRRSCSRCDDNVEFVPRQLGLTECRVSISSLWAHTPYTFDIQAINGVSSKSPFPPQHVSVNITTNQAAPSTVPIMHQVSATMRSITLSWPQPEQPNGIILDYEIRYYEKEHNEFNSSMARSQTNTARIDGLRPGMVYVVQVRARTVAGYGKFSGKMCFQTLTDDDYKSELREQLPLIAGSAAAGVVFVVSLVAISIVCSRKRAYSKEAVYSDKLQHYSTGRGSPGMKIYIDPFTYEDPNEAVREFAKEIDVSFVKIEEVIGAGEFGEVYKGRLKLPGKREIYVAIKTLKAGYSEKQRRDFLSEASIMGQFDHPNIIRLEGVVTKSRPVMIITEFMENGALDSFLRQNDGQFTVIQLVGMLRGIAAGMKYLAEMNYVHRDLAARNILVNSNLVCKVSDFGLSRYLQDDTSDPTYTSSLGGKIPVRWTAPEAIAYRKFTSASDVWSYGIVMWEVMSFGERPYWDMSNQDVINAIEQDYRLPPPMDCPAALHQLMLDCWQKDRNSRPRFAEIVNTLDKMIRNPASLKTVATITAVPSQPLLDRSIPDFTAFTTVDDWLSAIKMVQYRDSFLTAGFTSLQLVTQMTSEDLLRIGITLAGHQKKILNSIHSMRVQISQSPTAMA

[9] = molecular target: T2, Ephrin type-B receptor 1 (Homo sapiens); settings: at 10 µM
[10] = molecular target: T3, Ephrin type-B receptor 2 (Homo sapiens) (UniProt P29323); settings: at 1 µM
T3 sequence (whole entry): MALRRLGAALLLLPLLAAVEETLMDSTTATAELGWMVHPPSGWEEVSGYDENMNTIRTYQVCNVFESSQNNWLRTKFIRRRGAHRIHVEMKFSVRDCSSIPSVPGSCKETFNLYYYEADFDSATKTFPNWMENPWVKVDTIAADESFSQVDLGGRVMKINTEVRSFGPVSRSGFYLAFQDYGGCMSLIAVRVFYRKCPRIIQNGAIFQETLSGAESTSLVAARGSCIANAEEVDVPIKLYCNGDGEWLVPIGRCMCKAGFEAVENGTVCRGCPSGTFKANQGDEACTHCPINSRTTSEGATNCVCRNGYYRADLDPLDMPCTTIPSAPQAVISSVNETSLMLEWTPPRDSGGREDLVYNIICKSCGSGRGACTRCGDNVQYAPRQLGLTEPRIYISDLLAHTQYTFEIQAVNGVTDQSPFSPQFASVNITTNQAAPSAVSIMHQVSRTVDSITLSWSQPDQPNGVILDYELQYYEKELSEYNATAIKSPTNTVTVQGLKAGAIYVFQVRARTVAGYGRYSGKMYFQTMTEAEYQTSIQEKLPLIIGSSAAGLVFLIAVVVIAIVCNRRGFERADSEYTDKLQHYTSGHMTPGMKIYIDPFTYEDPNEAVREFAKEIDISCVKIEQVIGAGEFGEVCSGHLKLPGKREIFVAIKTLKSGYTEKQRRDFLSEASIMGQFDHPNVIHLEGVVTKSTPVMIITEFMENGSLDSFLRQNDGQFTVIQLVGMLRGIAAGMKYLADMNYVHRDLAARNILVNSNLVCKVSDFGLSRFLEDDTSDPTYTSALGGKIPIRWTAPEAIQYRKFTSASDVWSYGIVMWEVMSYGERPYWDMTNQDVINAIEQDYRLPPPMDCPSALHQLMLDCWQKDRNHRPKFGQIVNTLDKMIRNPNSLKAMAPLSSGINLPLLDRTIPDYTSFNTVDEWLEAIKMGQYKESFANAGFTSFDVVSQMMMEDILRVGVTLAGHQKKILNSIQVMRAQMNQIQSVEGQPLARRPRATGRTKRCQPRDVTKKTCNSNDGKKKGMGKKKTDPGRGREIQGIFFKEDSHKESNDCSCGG

[11] = molecular target: T3, Ephrin type-B receptor 2 (Homo sapiens); settings: at 10 µM
[12] = molecular target: T4, Ephrin type-B receptor 3 (Homo sapiens) (UniProt P54753); settings: at 1 µM
T4 sequence (whole entry): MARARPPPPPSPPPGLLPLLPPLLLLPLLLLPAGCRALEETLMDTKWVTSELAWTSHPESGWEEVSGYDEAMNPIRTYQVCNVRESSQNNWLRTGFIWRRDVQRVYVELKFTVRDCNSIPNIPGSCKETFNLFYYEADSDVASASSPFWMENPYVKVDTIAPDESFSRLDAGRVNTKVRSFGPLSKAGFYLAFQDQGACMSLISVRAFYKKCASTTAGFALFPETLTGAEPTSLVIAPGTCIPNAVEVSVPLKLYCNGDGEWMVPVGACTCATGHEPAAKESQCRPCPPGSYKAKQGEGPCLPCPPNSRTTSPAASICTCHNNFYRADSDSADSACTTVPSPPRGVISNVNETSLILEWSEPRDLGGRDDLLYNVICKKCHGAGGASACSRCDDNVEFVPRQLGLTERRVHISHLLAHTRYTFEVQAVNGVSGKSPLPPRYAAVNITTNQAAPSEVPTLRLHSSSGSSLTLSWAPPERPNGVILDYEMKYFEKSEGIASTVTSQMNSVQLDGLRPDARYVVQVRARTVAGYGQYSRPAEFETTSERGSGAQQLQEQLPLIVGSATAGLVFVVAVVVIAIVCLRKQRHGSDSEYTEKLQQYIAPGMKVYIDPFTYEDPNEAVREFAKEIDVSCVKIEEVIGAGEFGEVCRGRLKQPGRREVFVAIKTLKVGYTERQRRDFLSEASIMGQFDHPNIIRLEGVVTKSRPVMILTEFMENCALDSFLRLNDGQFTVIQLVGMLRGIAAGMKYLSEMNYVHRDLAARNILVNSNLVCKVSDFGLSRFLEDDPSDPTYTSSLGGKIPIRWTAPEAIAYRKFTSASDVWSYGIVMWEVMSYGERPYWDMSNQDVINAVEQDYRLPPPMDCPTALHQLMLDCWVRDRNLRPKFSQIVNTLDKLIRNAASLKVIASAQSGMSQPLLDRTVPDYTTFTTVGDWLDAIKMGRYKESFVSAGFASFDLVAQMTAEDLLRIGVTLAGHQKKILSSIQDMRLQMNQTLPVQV

[13] = molecular target: T4, Ephrin type-B receptor 3 (Homo sapiens); settings: at 10 µM
[14] = molecular target: T5, Ephrin type-B receptor 4 (Homo sapiens) (UniProt P54760); settings: at 1 µM
T5 sequence (whole entry): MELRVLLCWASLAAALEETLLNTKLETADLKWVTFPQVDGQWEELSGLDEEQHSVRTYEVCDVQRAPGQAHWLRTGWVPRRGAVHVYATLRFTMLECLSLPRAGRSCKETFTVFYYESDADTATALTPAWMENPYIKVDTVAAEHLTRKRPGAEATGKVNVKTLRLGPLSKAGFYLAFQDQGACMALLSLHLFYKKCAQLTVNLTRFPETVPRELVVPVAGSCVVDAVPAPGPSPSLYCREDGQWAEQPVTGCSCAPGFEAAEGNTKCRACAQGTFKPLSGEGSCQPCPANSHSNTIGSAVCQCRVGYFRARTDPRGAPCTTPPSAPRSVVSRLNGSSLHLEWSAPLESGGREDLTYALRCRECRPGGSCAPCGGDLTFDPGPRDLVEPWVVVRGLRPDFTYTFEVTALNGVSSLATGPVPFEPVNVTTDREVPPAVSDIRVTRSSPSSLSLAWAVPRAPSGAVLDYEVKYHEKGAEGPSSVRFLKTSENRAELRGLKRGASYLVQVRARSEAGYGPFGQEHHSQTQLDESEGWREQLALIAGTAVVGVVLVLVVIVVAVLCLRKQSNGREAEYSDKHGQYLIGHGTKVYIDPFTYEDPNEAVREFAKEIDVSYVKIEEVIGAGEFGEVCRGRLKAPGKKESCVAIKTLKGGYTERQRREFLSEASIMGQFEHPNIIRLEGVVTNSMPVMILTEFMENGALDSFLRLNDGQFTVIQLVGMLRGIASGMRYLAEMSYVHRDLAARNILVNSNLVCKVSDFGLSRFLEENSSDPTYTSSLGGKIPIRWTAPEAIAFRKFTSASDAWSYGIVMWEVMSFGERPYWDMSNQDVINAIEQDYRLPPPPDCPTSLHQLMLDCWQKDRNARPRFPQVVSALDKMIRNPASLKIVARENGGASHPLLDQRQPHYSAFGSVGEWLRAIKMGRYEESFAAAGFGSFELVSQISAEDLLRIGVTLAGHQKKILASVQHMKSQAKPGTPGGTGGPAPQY

[15] = molecular target: T5, Ephrin type-B receptor 4 (Homo sapiens); settings: at 10 µM
[16] = molecular target: Receptor tyrosine-protein kinase erbB-4 (Homo sapiens) (UniProt Q15303); settings: at 1 µM
Sequence of Receptor tyrosine-protein kinase erbB-4 (Homo sapiens) (Q15303 whole entry): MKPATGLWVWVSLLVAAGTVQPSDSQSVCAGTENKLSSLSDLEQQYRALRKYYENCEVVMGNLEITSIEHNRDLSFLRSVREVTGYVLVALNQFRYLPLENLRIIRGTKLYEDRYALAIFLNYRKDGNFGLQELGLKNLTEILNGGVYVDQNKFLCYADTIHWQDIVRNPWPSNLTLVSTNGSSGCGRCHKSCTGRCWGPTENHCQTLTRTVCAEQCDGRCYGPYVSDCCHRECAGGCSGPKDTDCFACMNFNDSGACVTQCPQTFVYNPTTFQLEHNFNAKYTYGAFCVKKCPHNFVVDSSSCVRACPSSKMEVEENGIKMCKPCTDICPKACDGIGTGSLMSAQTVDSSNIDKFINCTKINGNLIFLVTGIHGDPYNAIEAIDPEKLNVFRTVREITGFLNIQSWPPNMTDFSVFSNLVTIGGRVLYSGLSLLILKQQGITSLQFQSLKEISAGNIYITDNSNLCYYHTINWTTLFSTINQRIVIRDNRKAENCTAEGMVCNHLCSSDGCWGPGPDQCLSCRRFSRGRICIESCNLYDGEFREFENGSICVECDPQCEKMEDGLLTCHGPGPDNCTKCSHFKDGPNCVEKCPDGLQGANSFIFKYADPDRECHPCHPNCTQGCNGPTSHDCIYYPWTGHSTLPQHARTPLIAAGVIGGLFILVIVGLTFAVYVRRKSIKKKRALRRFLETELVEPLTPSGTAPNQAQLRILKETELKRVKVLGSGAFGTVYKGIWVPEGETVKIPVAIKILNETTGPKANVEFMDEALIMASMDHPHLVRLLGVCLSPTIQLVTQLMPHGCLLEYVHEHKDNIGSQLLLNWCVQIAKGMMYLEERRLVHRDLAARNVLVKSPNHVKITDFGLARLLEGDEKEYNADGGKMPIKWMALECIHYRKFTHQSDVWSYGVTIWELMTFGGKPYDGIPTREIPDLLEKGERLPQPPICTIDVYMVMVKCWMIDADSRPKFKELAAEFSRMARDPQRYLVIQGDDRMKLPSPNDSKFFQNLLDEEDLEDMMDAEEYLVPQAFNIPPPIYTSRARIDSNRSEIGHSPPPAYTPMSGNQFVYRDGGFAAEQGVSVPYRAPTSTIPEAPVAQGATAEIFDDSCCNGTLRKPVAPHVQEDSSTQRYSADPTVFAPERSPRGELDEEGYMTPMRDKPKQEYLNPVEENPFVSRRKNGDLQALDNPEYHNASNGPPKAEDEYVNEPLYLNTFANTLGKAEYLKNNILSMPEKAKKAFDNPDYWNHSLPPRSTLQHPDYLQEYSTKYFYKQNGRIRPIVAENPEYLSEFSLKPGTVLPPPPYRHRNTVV

[17] = molecular target: Receptor tyrosine-protein kinase erbB-4 (Homo sapiens) (UniProt Q15303); settings: at 10 µM
[18] = molecular target: Focal adhesion kinase 1 (Homo sapiens) (UniProt Q05397); settings: at 1 µM

## CCCCc1c(-c2ccc(OC)cc2)[nH]c2nccnc12
[1]
  residual activity: 49%
[2]
  residual activity: 108%
[3]
  residual activity: 105%
[4]
  residual activity: 100%
[5]
  residual activity: 83%
[6]
  residual activity: 77%
[7]
  residual activity: 73%
[8]
  residual activity: 61%
[9]
  residual activity: 61%
[10]
  residual activity: 101%
[11]
  residual activity: 89%
[12]
  residual activity: 121% (inactive)
[13]
  residual activity: 109%
[14]
  residual activity: 78%
[15]
  residual activity: 81%
[16]
  residual activity: 120%
[17]
  residual activity: 102%
[18]
  residual activity: 67%
